{"source": "PubChem BioAssay (NCI)", "note": "The panel holds about 79,000 compounds, 15% with a hit somewhere; the sample as a whole holds those more often. Unmarked numbers belong to inactive results. Active and inactive are the calls of the source. No stated cut-off is given here; in the data, active means growth inhibition above about 70%; inactive means the rest.", "data": [{"test": "NCI Yeast Anticancer Drug Screen. Data for the rad50EPP+ strain (AID 151);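 further: 0% = growth of vehicle-treated control cultures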", "settings": "S. cerevisiae rad50 mutant strain, at 100.0 µM, active compounds read high", "outline": "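Exposing the rad50EPP+ strain to each compound, growth was compared with vehicle-only cultures to give inhibition.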", "values": [{"smiles": "O=[N+]([O-])CC(SCc1ccccc1)c1ccc2c(c1)OCO2", "note": "(stereo not drawn)", "growth inhibition": "98% (active)"}, {"smiles": "COc1cc2c(cc1[N+](=O)[O-])C(=O)C(Br)(Br)CCC2", "growth inhibition": "96% (active)"}, {"smiles": "OCC1OC(OCC(O)C(O)C(O)C(/C=N/Nc2ccccc2)=N/Nc2ccccc2)C(O)C(O)C1O", "note": "(stereo not drawn)", "growth inhibition": "37%"}, {"smiles": "COc1ccc(N=C2C(=O)Nc3ccc(Br)cc32)cc1", "growth inhibition": "-20%"}, {"smiles": "Cn1c(=O)c2ccccc2c2ccccc21", "growth inhibition": "91% (active)"}, {"smiles": "CC[n+]1ccc2c(C)c3[nH]c4ccc(O)cc4c3c(C)c2c1", "growth inhibition": "90% (active)"}, {"smiles": "CC(=O)ON1C(=O)c2cccc3cccc(c23)C1=O", "growth inhibition": "57%"}, {"smiles": "COc1ccc2ccc3ccccc3c2c1C=O", "growth inhibition": "25%"}, {"smiles": "OC1CCCc2c1cc1ccc3cccc4ccc2c1c34", "note": "(stereo not drawn)", "growth inhibition": "62%"}]}, {"test": "NCI Yeast Anticancer Drug Screen. Data for the mgt1 strain (AID 153)", "settings": "S. cerevisiae mgt1 mutant growth inhibition; at 1.2 µM; active compounds read high", "outline": "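Genetically defined yeast (mgt1) treated with compound; inhibition of growth expressed against vehicle-treated controls.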", "units": {"growth inhibition": "%"}, "values": [{"smiles": "CCN(CC)CC[n+]1ccc2c(C)c3[nH]c4ccc(O)cc4c3c(C)c2c1", "growth inhibition": 0}, {"smiles": "O=[n+]1c2ccc(Cl)cc2n([O-])c2ccc(Cl)cc21", "growth inhibition": -3}, {"smiles": "CCOP(=O)(OCC)C(Cc1ccccc1)N=C(c1ccccc1)c1ccccc1", "note": "(stereo not drawn)", "growth inhibition": 16}, {"smiles": "CC[C@@]1(O)C(=O)OCc2c1cc1n(c2=O)Cc2cc3c(N)cccc3nc2-1", "growth inhibition": 4}, {"smiles": "COC1C=COC2(C)Oc3c(C)c(O)c4c(c3C2=O)/C(=N/C2CCC(O)OC2C)C=C(NC(=O)/C(C)=C\\C(=O)C2CC2C(O)C(C)C(O)C(C)C(OC(C)=O)C1C)C4=O", "note": "(stereo not drawn)", "growth inhibition": 0}, {"smiles": "COc1cc2c(c(OC)c1OC)-c1c(cc3c(c1OC)OCO3)CC(C)C(C)(O)C2OC(=O)c1ccccc1", "note": "(stereo not drawn)", "growth inhibition": -5}, {"smiles": "O=c1ssc2ncccc12", "growth inhibition": -1}, {"smiles": "O=C1C2C(C(=O)N1c1ccc(OCc3ccccc3)cc1)C1c3ccccc3C2C2CCCCN21", "note": "(stereo not drawn)", "growth inhibition": 4}, {"smiles": "COc1ccc(-c2cn(-c3ccc(I)cc3)c3ncnc(N)c23)cc1", "growth inhibition": -6}, {"smiles": "CCOC(=O)C(NC(=O)c1ccccc1)(N1CCN(c2cc3c(cc2F)c(=O)c(C(=O)O)cn3C2CC2)CC1)C(F)(F)F", "note": "(stereo not drawn)", "growth inhibition": 1}, {"smiles": "C/C(=N\\O)C1CC2C=C(C#N)C1N(Cc1ccccc1)C2", "note": "(stereo not drawn)", "growth inhibition": -5}, {"smiles": "CC/C(=C(\\c1ccccc1)c1ccc(OCCN(C)C)cc1)c1ccccc1", "growth inhibition": 7}, {"smiles": "COc1ccccc1N=NC(C(=O)c1ccccc1)C(=O)c1ccccc1", "growth inhibition": -29}, {"smiles": "CC(O)C(O)C(O)C(/C=N\\Nc1ccccc1)=N/Nc1ccccc1", "note": "(stereo not drawn)", "growth inhibition": 6}, {"smiles": "COc1ccc(/C=C2\\SC(=S)N(/C=C/c3nc4ccccc4[nH]c3=O)C2=O)cc1OC", "growth inhibition": -1}, {"smiles": "N#CN=Nc1cc(Cl)c(N=NC#N)cc1Cl", "growth inhibition": -10}, {"smiles": "Cc1ccc(S(=O)(=O)Oc2cc(Cl)c(Cl)cc2Cl)cc1", "growth inhibition": 0}, {"smiles": "c1ccc2c(c1)Oc1cccc3cccc-2c13", "growth inhibition": -1}, {"smiles": "O=C(c1ccc(Cl)cc1Cl)C(Cl)Cl", "growth inhibition": -21}, {"smiles": "CC(C)C1=CCC2C(=C1)CCC1C(C)(C(=O)O)CCCC21C", "note": "(stereo not drawn) (tested in a mixture with another compound)", "growth inhibition": 0}, {"smiles": "COc1cc(/C=C2\\CCc3ccccc3C2=O)cc(OC)c1OC", "growth inhibition": -9}, {"smiles": "CC(=O)[O][Bi]([c]1ccccc1)[c]1ccccc1", "growth inhibition": 28}, {"smiles": "S=C(N/N=C/c1ccccn1)Nc1ccc(Cl)cc1", "growth inhibition": -7}, {"smiles": "COc1cc(CC2CC(c3ccc4c(c3)OCO4)OC2=O)cc(OC)c1OC", "note": "(stereo not drawn)", "growth inhibition": -1}, {"smiles": "CNC1C(OC2C(OC3C(O)C(O)C(N=C(N)N)C(O)C3N=C(N)N)OC(C)C2(O)CO)OC(CO)C(O)C1O", "note": "(stereo not drawn)", "growth inhibition": 0}, {"smiles": "NNC(=O)CCc1ccc2ccc3ccccc3c2c1", "growth inhibition": -2}, {"smiles": "Oc1ccc2ccccc2c1C(c1ccc(Cl)cc1)c1c(O)ccc2ccccc12", "growth inhibition": -34}, {"smiles": "CCCCN(CCCC)CCSc1ccc(Cl)cc1", "growth inhibition": -4}, {"smiles": "CCC(C)COC(=O)c1ccc(N=Cc2ccc(C=Nc3ccc(C(=O)OCC(C)CC)cc3)cc2)cc1", "note": "(stereo not drawn)", "growth inhibition": 1}, {"smiles": "CC1(C)C(=O)OC(n2cc(F)c(=O)[nH]c2=O)C1=O", "note": "(stereo not drawn)", "growth inhibition": 19}, {"smiles": "O=[N+]([O-])CC(SCc1ccccc1)c1ccc2c(c1)OCO2", "note": "(stereo not drawn)", "growth inhibition": 9}, {"smiles": "COc1cc2c(cc1[N+](=O)[O-])C(=O)C(Br)(Br)CCC2", "growth inhibition": 50}, {"smiles": "OCC1OC(OCC(O)C(O)C(O)C(/C=N/Nc2ccccc2)=N/Nc2ccccc2)C(O)C(O)C1O", "note": "(stereo not drawn)", "growth inhibition": 3}, {"smiles": "COc1ccc(N=C2C(=O)Nc3ccc(Br)cc32)cc1", "growth inhibition": 8}]}]}
